HCV inhibitor: HCV inhibition; Huh7.5.1 HCVcc-Cre infection, luciferase reporter, 44 h; Potency, µM (highest dose often 41.8 µM), without a hit: at the top dose activity change, negative = inhibition, hits mostly inhibitors; 3.4% of 340,000 active; AID 651820
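Cells (1,000/well) were plated 4 h before compound, then infected with HCVcc-Cre virus (~0.5 moi). After 44 h further culture, infection was read as luciferase luminescence following a 15 min substrate incubation at room temperature.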
AMA1-RON2 inh: disrupts binding of P. falciparum AMA1 to RON2; AID 720542; Potency, µM (series often up to 58.2 µM), inactives show at the top dose activity change, negative = inhibition, hits mostly inhibitors; AlphaScreen AMA1-biotinylated RON2 peptide binding; 0.2% of 360,000 active;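 note: 0% = vehicle wells and -100% = peptide control; nearly all actives have a fitted effect of over 45% in size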
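AMA1 (3D7) with his tag at 25 nM final met compounds first, then biotinylated RON2 peptide at 25 nM; detection used donor plus acceptor beads, 10 µg/mL apiece, read by AlphaScreen after 30 min at room temperature.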
Pf growth 96h: P. falciparum growth inhibition at 96 hours. P. falciparum luciferase reporter growth, 96 h. 6.9% of 320,000 active. Potency, µM (titrated, usually from 28.7 µM), inactives show at the top dose activity change, negative = inhibition, usual class: inhibitors. AID 504834
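Two parasite generations (96 h, 37 C, 5% CO2) of compound exposure in infected erythrocytes (0.05% parasitemia, 2% hematocrit). Luciferase-reporter P. falciparum; decreased luminescence indicates inhibited growth, aimed at apicoplast-acting delayed death.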
Pf growth 48h: P. falciparum growth inhibition at 48 hours (one generation); P. falciparum luciferase growth in erythrocytes, 48 h; Potency, µM (series often up to 28.7 µM), without a hit: top-dose activity change, negative = inhibition, actives largely listed as inhibitors; 5.9% of 310,000 active; AID 504832
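Erythrocytes infected with P. falciparum carrying an integrated firefly luciferase reporter (2% hematocrit, 0.1% parasitemia final) were exposed to compounds in RPMI 1640 with 0.5% Albumax at 37 C, 5% CO2. Growth inhibition was scored as reduced luminescence.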
Starred values were filed as active, the others as inactive; ? = inconclusive; . = no result given; [ ] = dose if it differs, or a comment. The list is not random: actives were taken first. Their share in the collection is about 11%. Calls come from the whole dose curve; as a rule, active = well fitted curve in the direction sought with a large enough effect; inconclusive = small, poorly fitted or top-dose-only effect, or another doubt; inactive = no such curve, though single readings can be large; an effect the other way counts as inactive or inconclusive. Unless noted, % is set by controls: 0 for no effect and ±100 for the full control effect; potency is the fitted concentration of half-maximal effect.

SMILES	HCV inhibitor	AMA1-RON2 inh	Pf growth 96h	Pf growth 48h
COc1ccc(-c2nc3c(c(SCC(=O)Nc4cccc(O)c4)n2)Cc2c(CO)cnc(C)c2O3)cc1	?	9.4%	3.6%	9.28µM*
CC(C)n1c(SCC(=O)c2ccc3c(c2)OCCO3)nc2c1c(=O)n(C)c(=O)n2C	12.6µM*	-7.7%	-24.4%	-17.1%
CCOc1ccc2c(c1)-c1c(ssc1=S)C(C)(C)N2C	?	10µM*	.	23.9%
CCOC(=O)[C@H]1[C@H]2COc3ccc(Br)cc3[C@@H]2N2C(=O)CN(Cc3ccc(F)cc3)C(=O)[C@@]12C	-27.1%	8.6%	?	13.1µM*
COc1cccc(Cn2c(N)c(C#N)c3nc4ccccc4nc32)c1OC	-20.8%	17.4%	10.4µM*	?
C(=C/c1nccc2c1[nH]c1ccccc12)/c1ccc2c(c1)OCO2	5.5%	19.6%	-3.6%	2.94µM*
CCC1(C)Cc2c(sc3nc(SC)nc(NCCN(C)C)c23)CO1 (centres undefined)	?	-2.9%	3.7µM*	?
CCOc1ccc(Cl)cc1/C=N/O	?	2.0%	16.6%	17.8%
c1ccc(CN2CCN(c3nc(-c4ccccc4)nc(-n4ccnc4)n3)CC2)cc1	11.2µM*	?	-9.1%	3.7µM*
COc1cc(C#N)c(NC(=O)CN2CCC(C(N)=O)CC2)cc1OC	9.4%	6.7%	?	-1.8%
CC1CCc2nc3ccc(S(=O)(=O)N4CCC(C(=O)NC(C)c5ccccc5)CC4)cc3c(C(=O)O)c2C1 (centres undefined)	9.0%	-7.4%	?	-0.1%
COc1ccccc1-n1nnnc1SCC(=O)N(C)C1CCS(=O)(=O)C1 (centres undefined)	9.6%	33.3%	-24.7%	-28.0%
CCc1ccc(NC(=O)CSc2nc3cc(C(=O)OC)ccc3c(=O)n2Cc2ccco2)cc1	12.6%	-11.9%	-12.0%	33.6%
COc1ccc2nc(C)cc(Nc3ccccc3O)c2c1	?	13.3%	?	?
CCOC(=O)Nc1ccc2c(c1)N(C(=O)CN)c1ccccc1CC2	?	57.7%	?	11.7µM*
O=C(CCCSc1nnc(SCCCC(=O)c2ccc(F)cc2)s1)c1ccc(F)cc1	10µM*	52.6%	?	?
COc1cccc(OC)c1C(=O)NCCSC1CCCCC1	16.6%	-5.7%	-41.3%	0.3%
CC1CCN(CCc2nc3cc(NC(=O)COc4ccc(Cl)cc4)ccc3n2C)CC1	11.2µM*	19.1%	3.29µM*	?
O=C(NCCN1CCOCC1)c1cc(-c2ccccc2)nc2ccccc12	.	-5.5%	.	.
CCOC(=O)CSC1=Nc2ccccc2C2=NC(CC(=O)NCc3ccc4c(c3)OCO4)C(=O)N12 (centres undefined)	2.8%	?	30.5%	4.15µM*
Nn1c(SCC(=O)N2CCN(S(=O)(=O)c3ccc(Cl)cc3)CC2)nnc1-c1cccs1	-8.7%	0.0%	?	.
CC(=O)Nc1ccc(NC(=O)COC(=O)c2cc([N+](=O)[O-])ccc2N2CCOCC2)cc1	-4.5%	9.7%	10.2%	-0.9%
CC1CC(C)CN(CCCNC(=O)C2CCC(=O)N2C2CCCC2)C1 (centres undefined)	14.9%	18.2%	10.4µM*	51.0%
Cc1cc(OCc2cc(C(=O)N(Cc3nccn3C)C(C)C)no2)cc(C)c1Cl	11.2µM*	-7.1%	14.7µM*	-0.4%
COc1ccc(Nc2nnc(SCC3CCCO3)s2)cc1 (centres undefined)	?	8.1%	?	0.0%
SMILES	HCV inhibitor	AMA1-RON2 inh	Pf growth 96h	Pf growth 48h
COc1ccc2[nH]c3c(=O)n4c(nc3c2c1)SCC4	10.9%	-5.3%	10.4µM*	30.4%
COc1ccc(S(=O)(=O)N2CCOCC2)cc1NC(=O)CN1C(=O)NC2(CCCCC2C)C1=O (centres undefined)	?	-3.4%	-33.9%	11.1%
COc1ccccc1[C@]1(C)ON(c2ccccc2C(F)(F)F)C1=O	?	22.3%	0.828µM*	1.04µM*
COc1cc(NC(=O)c2cccs2)c(OC)cc1NC(=O)Nc1ccc(F)cc1	?	6.3%	40.0%	6.4%
COc1ccc(NC(=S)Nc2nc(CC(=O)Nc3ccccc3OC)cs2)cc1	31.6µM*	54.4%	55.3%	-4.6%
O=c1c2[nH]c3ccccc3c2nc2n1CCS2	8.3%	-15.9%	32.1%	9.7%
CCOc1ccc(OCC)c(NC(=O)CN(c2ccc(C)cc2)S(=O)(=O)c2c(C)noc2C)c1	?	0.0%	33.6%	.
O=C(c1ccccc1)N1CCN(C(=O)c2nn3c(C(F)(F)F)cc(-c4ccccc4)nc3c2Br)CC1	?	-2.0%	20.5%	8.28µM*
CCc1cc(C(=O)c2ccc(OC)cc2)c(NC(=O)CN2CCCCC2)s1	9.8%	12.7%	3.7µM*	3.7µM*
CC(C)N(C)Cc1nnnn1CC(=O)N(C)Cc1cccc(Cl)c1	-13.2%	-3.7%	?	-12.4%
COc1ccccc1CN1[C@@H](CC(=O)O)c2cc(F)ccc2S1(=O)=O	?	18.3%	.	.
CCOC(=O)c1ccc(Cn2cnc3ccccc3c2=O)cc1	5.5%	10.8%	13.1µM*	-12.3%
